Assay outcomes: PubChem, National Center for Advancing Translational Sciences (NCATS)
ELG1 genotoxic – inducers of genotoxicity in HEK293T ELG1-luciferase cells | hit rate 1.3% among 330,000 | Potency, µM (highest dose often 46 µM), inactives show top-dose activity change, positive = activation, actives largely listed as activators | AID 504466 | HEK293T ELG1-luciferase reporter, luminescence, 16 h; note: % of control where 0% means no effect; nearly all actives have a fitted effect of over 60% in size
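Cells (2,000/well) expressing the ELG1-luciferase fusion are dosed by pin tool and kept 16 hr at 37 °C, 5% CO2. Signal comes from ONE-Glo luciferase reagent after 30 min at room temperature.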
KinaseGlo FLuc – blocks Kinase-Glo luciferase, a counter-screen artifact. Q27757. Kinase-Glo luciferase, ATP luminescence, 8 min. Potency, µM (highest dose often 38.3 µM), for inactives: at the top dose activity change, negative = inhibition, most hits filed as inhibitors. hit rate 0.28% among 200,000; note: % is set by controls: 0 for no effect and ±100 for the full control effect; nearly all actives have a fitted effect of over 60% in size
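Luminescence was the read-out, taken after 8-minute incubation at ambient temperature. Luciferase turned over luciferin with 10 uM ATP in imidazole pH 7.2 buffer containing KCl, MgCl2, Tween 20 and BSA.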
FLuc counter – counter-screen for miR-21 project: firefly luciferase inhibitors or activators; purified FLuc, Km substrates, luminescence inhibition; Potency, µM (highest dose often 57.5 µM), inactives show at the highest dose activity change, negative = inhibition, usual class: inhibitors; hit rate 6.9% among 360,000; AID 588342;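 note: plate controls were vehicle for no effect and reference inhibitor for full effect; nearly all actives have a fitted effect of over 55% in size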
Target sequence (P08659 whole entry, looked up): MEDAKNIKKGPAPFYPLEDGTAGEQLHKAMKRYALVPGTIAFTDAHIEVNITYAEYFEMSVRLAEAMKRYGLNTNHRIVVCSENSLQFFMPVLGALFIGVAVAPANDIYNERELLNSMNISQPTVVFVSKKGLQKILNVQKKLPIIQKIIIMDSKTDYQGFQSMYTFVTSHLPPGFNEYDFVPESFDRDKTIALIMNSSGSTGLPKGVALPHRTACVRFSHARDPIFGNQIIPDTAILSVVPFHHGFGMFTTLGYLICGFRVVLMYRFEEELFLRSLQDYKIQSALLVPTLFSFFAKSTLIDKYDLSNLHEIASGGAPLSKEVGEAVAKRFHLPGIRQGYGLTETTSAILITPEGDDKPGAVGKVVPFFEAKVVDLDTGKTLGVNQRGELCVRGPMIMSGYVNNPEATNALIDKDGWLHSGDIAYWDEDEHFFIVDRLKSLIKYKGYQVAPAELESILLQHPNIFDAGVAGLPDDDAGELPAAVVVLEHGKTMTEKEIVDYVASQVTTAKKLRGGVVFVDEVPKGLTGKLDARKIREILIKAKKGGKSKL
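Purified P. pyralis luciferase (10nM final) with 10uM D-luciferin and 10uM ATP (Km levels) in 50mM Tris acetate pH 7.5, 10mM Mg acetate, 0.01% Tween-20, 0.05% BSA; qHTS 6-point titration, ~60 µM downward; luminescence read.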
NPC1 promoter act – activates the NPC1 promoter. Potency, µM (top dose mostly 9.22 µM), inactives show top-dose activation, actives largely listed as activators. Huh7 NPC1 promoter luciferase reporter, 24 h. hit rate 2.4% among 320,000; note: % of control where 0% means no effect; nearly all actives have a fitted effect of over 60% in size
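Stably transfected Huh7 (NPC1 promoter→luciferase), 1500 cells/well in Opti-MEM + 10% FBS, 2 h settle, then compound 24 h at 37 °C. Luminescence after 10 min with Amplite reagent.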
Rab9 prom act – activates the Rab9 promoter. AID 485297. Huh7 Rab9 promoter-luciferase reporter, luminescence, 24 h. hit rate 2.8% among 320,000. Potency, µM (titrated, usually from 9.22 µM), for the others: at the top dose activation, negative = inhibition, actives largely listed as activators; note: % of control where 0% means no effect; nearly all actives have a fitted effect of over 60% in size
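Cell-based reporter: Huh7 stable for Rab9 promoter-driven luciferase, plated in reduced-serum medium with 10% FBS at 1500 cells/well, compound-treated 24 h at 37 °C, luminescence read after 10 min reagent.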
SMN2 splice enh – increases expression of the SMN2 splice variant. HEK293 SMN2-luciferase splicing reporter, luminescence, 30-36 h. Potency, µM (top dose mostly 46.1 µM), for the others: at the top dose activity change, positive = activation, actives largely listed as activators. hit rate 2.8% among 210,000; note: % of control where 0% means no effect; nearly all actives have a fitted effect of over 55% in size
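HEK293 cells carry an SMN2 minigene-luciferase reporter in which exon 7 inclusion puts luciferase in frame. Cells were seeded at 2000 cells/well, attached for 10-12 hours, then exposed to compounds for 30-36 hours at 37C before ONE-Glo luminescence.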
* = called active by the depositor; ? = inconclusive; . = no result given; [ ] = remark or other dose. In the library only some 7.3% were active in any assay of this set; here they are far more common. Calls come from the whole dose curve; as a rule, active = well fitted curve in the direction sought with a large enough effect; inconclusive = small, poorly fitted or top-dose-only effect, or another doubt; inactive = no such curve, though single readings can be large; an effect the other way counts as inactive or inconclusive. Potency is the fitted concentration of half-maximal effect.

SMILES | ELG1 genotoxic | KinaseGlo FLuc | FLuc counter | NPC1 promoter act | Rab9 prom act | SMN2 splice enh
COc1ccc(NC(=O)CN(c2ccccc2)S(=O)(=O)N(C)C)cc1OC | -7% | 2% | 2% | 2% | -1% | 1µM*
CCOc1ccc(-c2nnc(SCC(=O)Nc3ccccc3C(F)(F)F)o2)cc1 | . | . | -14% | . | . | .
C=CCn1c(C)cc(C(=O)CN2NS(=O)(=O)c3ccccc3C2=O)c1C | 21µM* | 3% | 1.7µM* | 18% | ? | -15%
COc1ccc2nc(N3CCCCC3)c(C#N)cc2c1 | ? | -3% | 3.8µM* | 17% | 3.2µM* | 5%
COc1cc(O)c2c(=O)c(O)c(-c3ccc(O)c(O)c3)oc2c1 | . | -3% | . | . | . | -3%
COCCCNc1ncnc2c1cnn2-c1ccc(F)cc1 | . | . | 11µM* | . | . | .
Cc1cccc2c1OCC/C2=N\NC(=O)COc1ccccc1 | ? | -6% | 19µM* | ? | ? | 9%
CCc1ccc(C(=O)Cn2ccsc2=N)cc1 | ? | . | 1.3µM* | 1.6µM* | 0.71µM* | .
O=C(O)c1csc(Cc2ccccc2)n1 | -1% | 1% | -14% | -4% | -5% | -11%
Cc1c(CCC(=O)O)c(=O)oc2cc3occ(-c4ccc(Cl)cc4)c3cc12 | 3% | . | 17µM* | -4% | -4% | .
CC(C)(C)c1ccc2c(c1)OC(C(=O)N/N=C\c1ccccn1)CO2 (configuration not stated) | -5% | -1% | -16% | 0% | -2% | -5%
O=C(O)c1ccc(/C=C/c2ccc3cccc(O)c3n2)cc1 | ? | -13% | 2.4µM* | 3.5µM* | 3.5µM* | 22µM*
COC(=O)c1nc(NC(=O)c2ccc(Br)cc2)n[nH]1 | . | -2% | 1% | . | . | -15%
O=C(/C=C/c1cccc([N+](=O)[O-])c1)N1CCOCC1 | 2% | 0% | 0% | 5% | -5% | 4%
CC(C)Oc1ccc(CSc2ncn[nH]2)cc1 | 9% | -9% | 15µM* | 26% | ? | .
O=C(NCCN1CCOCC1)c1cc(-c2ccc(Cl)cc2Cl)on1 | 23% | . | 11µM* | 27% | 5% | .
CCOc1ccc(NC(=O)CCn2c(=O)c3cccn3c3cccnc32)cc1 | . | . | 0% | . | . | .
Cc1ccc(-c2nc3ccccc3s2)cc1NC(=O)c1cc(-n2cnnc2)ccc1Cl | ? | -2% | 1.5µM* | -29% | 5% | 4%
O=C(CCc1nc2ccccc2c(=O)[nH]1)Nc1nnc(SCc2ccccc2F)s1 | ? | . | 19µM* | 29% | ? | .
COC(=O)N/N=C(C)\C=C\c1ccco1 | 7% | -8% | -2% | -3% | 0% | 4%[1.84 µM]
O=C(O)c1ccc(-n2cc(C(=O)c3ccccc3O)cn2)cc1 | -12% | . | 15µM* | 10% | 12% | .
Cc1ccc(C(=O)n2c(=S)nc3ccccn32)cc1 | ? | ? | 0.12µM* | 0.79µM* | 0.63µM* | 2µM*
O=C(Nc1cccs1)NC1CCCC1 | 17% | -11% | -17% | 22% | 10% | -5%
CCN(CC)S(=O)(=O)c1ccc(NC(=O)CCc2c(C)nc3cc(-c4ccc(Cl)cc4)nn3c2C)cc1 | . | . | ? | . | . | 0%
CCC(CC)C(=O)Nc1cccc(C(=O)Nc2ccc3c(c2)OCO3)c1 | 11% | 0% | ? | 27% | 18% | 8.9µM*
SMILES | ELG1 genotoxic | KinaseGlo FLuc | FLuc counter | NPC1 promoter act | Rab9 prom act | SMN2 splice enh
CCc1ccc2nc(N3C(=O)C(O)=C(C(=O)c4ccco4)C3c3cccs3)sc2c1 (configuration not stated) | 5% | 3% | ? | -5% | 1% | ?
CN(C(=O)c1cc2c(=O)n3ccccc3nc2n1C)C1CCCCC1 | 4.6µM* | . | 12µM* | 2µM* | 3.2µM* | .
COc1ccc(OCCC(=O)N2CCCCC2)cc1 | 11% | 0% | ? | 30% | 29% | 18µM*
CSc1ccccc1C(=O)Nc1nc2ccccc2c(=O)[nH]1 | 6% | . | 19µM* | 24% | 2.8µM* | .
CC(=C/c1ccccc1)/C=C1/SC(N2CCOCC2)=NC1=O | 11% | -6% | 15µM* | ? | ? | ?
Cn1ccnc1SCC(=O)c1cccc(C(F)(F)F)c1 | ? | . | 17µM* | 2.8µM* | 4µM* | .
COCCN(CCOC)Cc1c(O)ccc2c1O/C(=C\c1ccc(C)o1)C2=O | -1% | . | ? | -2% | -2% | .
COc1ccc(CN2C(=O)N(c3ccc(C)cc3)C(=O)C2CC(=O)Nc2ccccc2)cc1OC (configuration not stated) | . | . | -1% | . | . | 24%
Cc1[nH]c(C)c(CN(C)C)c1CN(C)C | . | -12%[7.66 µM] | . | . | . | 0%[9.22 µM]
O=C(Nc1nnc(-c2ccc3c(c2)CCCC3)o1)c1ccccc1Cl | -1% | 19% | 24µM* | 2% | 7% | 16%
Cc1ccnc(Nc2nc(-c3ccc(O)cc3O)cs2)c1 | 14% | . | 17µM* | ? | ? | .
COc1cccc(/C=N/NC(=O)C(=O)N2CCCC2)c1O | ? | ? | 15µM* | 7% | 11% | -48%
C[C@@H](NC(=O)c1coc(=O)c(Br)c1)c1ccccc1 | 21µM* | 5% | -2% | 2% | 8% | 13µM*
CCCN1CCN(CCCNC(=O)C2CCCN(c3nc4ccc(OCC)cc4s3)C2)CC1 (configuration not stated) | 1% | -1% | 2% | -2% | -12% | 10%
Cn1c(/C(C#N)=C/c2ccncc2)nc2ccccc21 | 0% | -2% | -12% | -5% | -5% | -6%
COC(=O)N1CCC2(CC1)CN(C(=O)Nc1ccc(OC)cc1)C2 | . | 1% | . | . | . | 5%
O=C(Nc1ccc(OC(F)F)c(Cl)c1)Nc1ccc2c(c1)OCO2 | -3% | 0% | ? | 18% | 6% | -12%
O=C(COC(=O)c1ccc[nH]c1=O)NCCc1ccc(Cl)cc1Cl | ? | . | 11µM* | 0.4µM* | 0.5µM* | .
CCSc1ccccc1C(=O)N1CCN(c2nc3ccccc3s2)CC1 | . | . | -13% | . | . | .
COc1ccc(-c2cn3c(n2)sc2cc(C(=O)NC4CCCc5ccccc54)ccc23)cc1 (configuration not stated) | . | . | -1% | . | . | .
COc1cc(C2CC(=O)Nc3cc4c(cc32)OCCO4)cc(Br)c1OC (configuration not stated) | . | . | 1% | . | . | -21%
COc1ccc(-c2ccc(SCC(=O)N3CCOCC3)nn2)cc1 | 5% | 8% | 11µM* | 20% | 0% | 9%
O=C(NCc1ccco1)c1noc2c1CCCC2 | 2% | -5% | -10% | 17% | 27% | -3%
C/C(=N/NC(=O)c1ccccn1)c1ccco1 | 17% | 7.1µM* | 5.4µM* | 0.89µM* | 0.5µM* | ?
COc1ccc(C(=O)O)cc1Nc1nc2ccc(C)cc2n2cnnc12 | . | . | -14% | . | . | 2%
